# Screens deposited in PubChem BioAssay by several laboratories.
# MazF activator – activators of E. coli MazEF toxin-antitoxin RNase, primary screen, biochemical, fluorescence, uHTS; Endoribonuclease toxin MazF (Escherichia coli (strain K12)), P0AE70; FAM/BHQ RNA-DNA oligo cleavage fluorescence, 5 h; activation, % at 20 µM; actives 0.32% (n = 350,000); AID 504720, 2011; in the data active = activation above about 50%
# Vc quorum ag – inducers of Vibrio cholerae quorum light production without autoinducers, primary screen, BH1578 luxS cqsA deficient, single point. V. cholerae BH1578 lux reporter, luminescence, 6 h. activation, % at 18.7 µM. actives 0.16% (n = 350,000). AID 588436, 2011; in the data active = activation mostly above about 9.7%, no sharp cut-off
# Mtb UGM inh – M. tuberculosis UGM enzyme inhibitors, primary screen, biochemical, fluorescence polarization, single point. UDP-galactopyranose mutase (Mycobacterium tuberculosis (strain ATCC 25618 / H37Rv)), …. purified UGM, fluorescence polarization probe displacement. inhibition, % at 10 µM. actives 0.06% (n = 320,000). AID 504406, 2011; in the data active = inhibition above about 10%, passing the limit was not always enough
# FadD28 binding – inhibitors of FadD28 bisubstrate probe binding, primary screen, biochemical, fluorescence polarization, single point. Mycobacterium tuberculosis FadD28 fatty-acid-AMP ligase. inhibition, % at 12.5 µM. actives 0.22% (n = 360,000). AID 588549, 2011; in the data active = inhibition above about 8.5%, passing the limit was not always enough
# Mtb bLac sens – beta-lactam sensitization of Mtb H37Rv, H37Rv | actives 0.27% (n = 330,000) | AID 434955, 2010 | inhibition, % at 25 µM | M. tuberculosis H37Rv growth with meropenem, percent inhibition; call rule not given here;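 also: growth measured after seven days incubation then overnight dye step; 0% = bacteria only wells and 100% = bacteria with antibiotic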
# Rv3671c inh – Rv3671c serine protease inhibitors, primary screen, biochemical, fluorescence polarization, M. tuberculosis H37Rv; P9WHR9; inhibition, % at 5.96 µM; actives 0.048% (n = 320,000); in the data active = inhibition above about 38%;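 also: extracellular domain of Rv3671c used as enzyme; 0% = enzyme with DMSO and 100% = no enzyme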
# Target sequence (P9WHR9 whole entry, looked up, the tested form may be a part): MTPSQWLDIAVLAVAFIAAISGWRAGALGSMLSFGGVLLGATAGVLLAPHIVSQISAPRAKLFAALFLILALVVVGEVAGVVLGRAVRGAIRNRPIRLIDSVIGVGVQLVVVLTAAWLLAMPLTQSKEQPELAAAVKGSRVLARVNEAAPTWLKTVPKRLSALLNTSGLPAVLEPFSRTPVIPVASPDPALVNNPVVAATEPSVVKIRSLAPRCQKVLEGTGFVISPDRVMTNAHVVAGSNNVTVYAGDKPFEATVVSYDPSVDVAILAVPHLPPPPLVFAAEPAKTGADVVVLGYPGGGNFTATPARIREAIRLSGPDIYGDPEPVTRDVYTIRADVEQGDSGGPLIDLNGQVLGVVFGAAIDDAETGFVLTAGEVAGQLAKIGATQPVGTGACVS
# * = called active by the depositor; i = inactive; nt = no result shown; + = active, no number. An excerpt weighted towards active compounds, which were near 0.74% of everything screened.
SMILES,MazF activator,Vc quorum ag,Mtb UGM inh,FadD28 binding,Mtb bLac sens,Rv3671c inh
O=C(Nc1ccc([N+](=O)[O-])cc1)Nc1ccc(OC(F)F)c(Cl)c1,19,0,-2,13*,100,-500
Nc1ccc2nc(-c3ccccc3)c(-c3ccccc3)nc2c1,-24,0,-1,1,5,3
Cc1ccc(S(=O)(=O)/N=C2/NC(=O)/C(=C\c3ccco3)S2)cc1,-11,i,1,12*,-26,-2
O=C(CN1CCN(C(=O)C2COc3ccccc3O2)CC1)Nc1ccc(F)cc1 (stereo not given),5,-1,-2,0,-6,-5
N#Cc1c(C#N)c(-c2ccccc2)n(-c2ccc(C(=O)O)cc2)c1N,-2,4,-2,12*,-12,-4
CCOc1ccccc1/C=N/Nc1nc(C)cc(=O)[nH]1,0,-1,-1,1,-2,-2
Cc1ccc(CNC(=O)c2ccc(NC(=O)C3=CSCCO3)cc2)cc1,9,0,-1,-3,-4,-10
N#C/C(=C\c1ccco1)c1nc2ccccc2s1,54*,i,-3,1,-2,-15
Cc1cc(/C=C(\C#N)C(=O)NCc2cccs2)c(C)[nH]1,4,nt,0,2,1,0
Cc1cc(OCC(=O)NCc2ccncc2)c2c3c(c(=O)oc2c1)CCC3,22,-1,-6,1,4,-4
COc1ccc(CC(=O)Nc2cccc(/C(C)=N/NC(=O)C3(C)CC3(Br)Br)c2)cc1 (stereo not given),-3,i,4,-1,6,7
CCN(CC)c1nc2ccccc2nc1C(C#N)C(=O)NCCc1ccccc1 (stereo not given),+,nt,3,-4,-1,-5
COc1ccc(C(=O)CSc2nnc(CNc3ccc(C)cc3C)o2)cc1,2,-2,2,-3,-8,-1
COc1cc2c(c(OC)c1O)C(=O)CO2,2,-1,-1,-4,2,-4
O=C(N/N=C/c1c[nH]c2ccccc12)c1cc(Br)ccc1O,1,1,0,29*,-4,12
CNC(=O)c1sc(N2N=C3/C(=C\c4ccccc4)CCCC3C2c2ccccc2)nc1C (stereo not given),-151,-8,nt,0,nt,nt
Nc1c(C(=O)c2ccccc2)sc2nsc(SCCN3CCOCC3)c12,127*,i,0,0,9,0
C=C(C)CN(CC)c1nc(N)c2c(N)nc3c(c2c1C#N)CC(=O)N3C12CC3CC(CC(C3)C1)C2,-21,-3,1,-6,6,-20
C/C(=N\N=C(/N)SC1CC(=O)N(c2ccc(Br)cc2)C1=O)c1cccs1 (stereo not given),-1,-7,0,10*,99,-59
N#C/C(=N\Nc1ccc(S(=O)(=O)N2CCc3ccccc32)cc1)C(N)=S,-5,0,0,46*,0,17
O=C(NCCSCc1ccc(Cl)cc1Cl)c1ccc(CN2CCOCC2)cc1,0,0,1,43*,-2,-3
Cc1ccc(C(=O)OCC(=O)Nc2c(C)n(C)n(-c3ccccc3)c2=O)cc1[N+](=O)[O-],50*,i,-2,-2,4,3
S=c1[nH]nc(Cc2cccs2)n1-c1ccccc1Cl,-8,0,0,-1,4,6
CCOC(=O)Cn1c2ccc(OC)cc2c2nc3ccccc3nc21,276*,0,8,0,2,5
CC1=C(C(N)=O)C(c2cccnc2)n2nc(-c3cccc(Cl)c3)nc2N1 (stereo not given),8,-2,0,-5,5,-1
COc1ccc2oc(C(=O)OCC(=O)Nc3cc(S(=O)(=O)N4CCOCC4)ccc3C)c(C)c2c1,61*,i,1,-3,2,-51
O=C(O)c1ccc(CN2C[C@@H](CO)O[C@@H](n3cnc4c(NCc5ccc(F)cc5)ncnc43)C2)cc1,nt,i,nt,-2,nt,nt
Cc1nc2ccccc2n1/N=C/c1ccc([N+](=O)[O-])s1,49,-2,1,2,100,-15
